Results from PMC7862700, “An all-to-all approach to the identification of sequence-specific readers for epigenetic DNA modifications on cytosine”.

Assays:
Assay in all cases: DAPPL (digital affinity profiling via proximity ligation, sequencing); 10 mM Tris-HCl pH 7.5, 50 mM NaCl, 1 mM DTT, 4% glycerol, room temperature, 30 min; GST-TFs on glutathione beads, 16-mer random dsDNA library, 0.1% formaldehyde crosslink after washing; high values mean tight binding
FLI1 = biological target: T1, FLI1 (Homo sapiens, UniProt Q01543 1-452); settings: protein: recombinant; tags: N-terminal GST; dsDNA, one strand shown
T1 sequence: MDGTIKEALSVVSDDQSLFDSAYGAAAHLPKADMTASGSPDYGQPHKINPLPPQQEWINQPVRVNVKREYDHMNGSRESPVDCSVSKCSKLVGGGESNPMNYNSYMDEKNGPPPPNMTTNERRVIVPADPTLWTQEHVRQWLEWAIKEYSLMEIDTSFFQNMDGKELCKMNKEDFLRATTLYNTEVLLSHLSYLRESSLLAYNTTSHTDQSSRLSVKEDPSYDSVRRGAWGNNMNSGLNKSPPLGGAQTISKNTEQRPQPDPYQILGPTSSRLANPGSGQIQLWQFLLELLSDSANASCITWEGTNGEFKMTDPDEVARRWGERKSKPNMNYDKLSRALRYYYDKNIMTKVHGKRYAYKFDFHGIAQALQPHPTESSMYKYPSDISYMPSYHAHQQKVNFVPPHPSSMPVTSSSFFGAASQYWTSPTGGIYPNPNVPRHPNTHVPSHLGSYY
Summary of the method: (§1)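 Binding signal is given per hexamer as its read frequency for a factor divided by its frequency in the tag-only sample. GST-fused human transcription factors were expressed in yeast, captured on glutathione beads, barcoded with DNA and pooled with that sample, then incubated with 200 nmole of a 16-mer random double-stranded DNA library in Tris/NaCl/DTT/glycerol buffer for 30 min at room temperature. The pools were then washed, crosslinked, proximity-ligated, amplified by PCR and sequenced on an Illumina NextSeq500.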

ELK1 = biological target: T2, ELK1 (Homo sapiens, UniProt P19419 1-428); settings: protein: recombinant; tags: N-terminal GST; dsDNA, one strand shown
T2 sequence: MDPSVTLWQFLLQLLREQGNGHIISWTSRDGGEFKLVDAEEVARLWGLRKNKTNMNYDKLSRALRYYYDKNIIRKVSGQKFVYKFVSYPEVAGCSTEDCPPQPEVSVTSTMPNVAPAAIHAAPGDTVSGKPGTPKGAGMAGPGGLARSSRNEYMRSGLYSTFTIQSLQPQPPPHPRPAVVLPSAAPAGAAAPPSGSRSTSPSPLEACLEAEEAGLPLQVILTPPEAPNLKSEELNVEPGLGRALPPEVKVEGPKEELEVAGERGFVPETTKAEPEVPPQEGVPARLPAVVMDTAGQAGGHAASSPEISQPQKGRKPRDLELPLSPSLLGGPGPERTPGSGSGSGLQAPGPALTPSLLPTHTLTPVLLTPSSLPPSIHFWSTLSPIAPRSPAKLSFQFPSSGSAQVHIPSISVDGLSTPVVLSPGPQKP
Summary of the method: as §1

ERG = biological target: T3, ERG (Homo sapiens, UniProt P11308 1-479); settings: protein: recombinant; tags: N-terminal GST; dsDNA, one strand shown
T3 sequence: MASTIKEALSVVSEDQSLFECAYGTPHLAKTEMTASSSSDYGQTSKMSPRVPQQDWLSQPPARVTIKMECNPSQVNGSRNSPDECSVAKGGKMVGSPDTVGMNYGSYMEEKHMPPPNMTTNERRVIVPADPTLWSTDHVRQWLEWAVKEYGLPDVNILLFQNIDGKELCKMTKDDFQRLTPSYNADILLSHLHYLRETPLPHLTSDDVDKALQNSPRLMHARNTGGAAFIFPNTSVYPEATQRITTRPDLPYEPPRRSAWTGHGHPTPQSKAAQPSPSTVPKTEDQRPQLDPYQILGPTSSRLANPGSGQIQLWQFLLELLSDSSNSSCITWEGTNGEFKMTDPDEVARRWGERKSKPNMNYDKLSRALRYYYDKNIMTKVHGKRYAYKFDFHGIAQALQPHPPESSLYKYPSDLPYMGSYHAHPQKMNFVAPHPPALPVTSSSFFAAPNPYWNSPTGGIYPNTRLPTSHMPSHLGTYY
Summary of the method: as §1

ELF1 = ELF1 (Homo sapiens, UniProt P32519 1-619); settings: protein: recombinant; tags: N-terminal GST; dsDNA, one strand shown
Chain of ELF1 (P32519 whole entry): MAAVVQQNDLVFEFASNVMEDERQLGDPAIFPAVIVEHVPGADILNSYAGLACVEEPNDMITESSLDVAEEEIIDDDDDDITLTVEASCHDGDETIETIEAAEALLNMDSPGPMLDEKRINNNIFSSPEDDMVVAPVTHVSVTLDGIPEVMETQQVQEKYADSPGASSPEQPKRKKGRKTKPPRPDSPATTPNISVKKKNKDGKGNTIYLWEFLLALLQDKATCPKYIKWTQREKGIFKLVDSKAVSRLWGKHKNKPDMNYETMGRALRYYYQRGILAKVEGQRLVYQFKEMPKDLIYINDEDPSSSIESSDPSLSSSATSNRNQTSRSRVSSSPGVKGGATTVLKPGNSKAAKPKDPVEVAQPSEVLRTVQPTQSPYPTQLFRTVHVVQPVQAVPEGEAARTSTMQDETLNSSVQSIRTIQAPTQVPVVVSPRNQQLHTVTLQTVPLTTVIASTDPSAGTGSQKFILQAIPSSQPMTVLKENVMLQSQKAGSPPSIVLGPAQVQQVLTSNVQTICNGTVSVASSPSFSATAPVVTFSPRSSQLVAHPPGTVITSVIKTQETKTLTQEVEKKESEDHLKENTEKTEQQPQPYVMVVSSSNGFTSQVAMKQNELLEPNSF
Summary of the method: as §1

EHF = biological target: T4, EHF (Homo sapiens, UniProt Q9NZC4 1-300); settings: protein: recombinant; tags: N-terminal GST; dsDNA, one strand shown
T4 sequence: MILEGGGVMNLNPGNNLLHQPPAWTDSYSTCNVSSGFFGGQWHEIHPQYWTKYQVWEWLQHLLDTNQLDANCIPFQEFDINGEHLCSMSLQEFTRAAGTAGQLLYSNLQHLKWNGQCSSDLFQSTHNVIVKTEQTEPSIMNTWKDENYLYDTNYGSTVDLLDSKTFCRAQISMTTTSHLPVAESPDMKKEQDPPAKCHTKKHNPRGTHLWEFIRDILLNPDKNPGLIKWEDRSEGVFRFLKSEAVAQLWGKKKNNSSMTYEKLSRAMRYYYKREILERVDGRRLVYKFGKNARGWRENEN
Summary of the method: as §1

SPI1 = SPI1 (Homo sapiens, UniProt P17947 1-270); settings: protein: recombinant; tags: N-terminal GST; dsDNA, one strand shown
Summary of the method: as §1

SPIB = SPIB (Homo sapiens, UniProt Q01892 1-262); settings: protein: recombinant; tags: N-terminal GST; dsDNA, one strand shown
Chain of SPIB (Q01892 whole entry): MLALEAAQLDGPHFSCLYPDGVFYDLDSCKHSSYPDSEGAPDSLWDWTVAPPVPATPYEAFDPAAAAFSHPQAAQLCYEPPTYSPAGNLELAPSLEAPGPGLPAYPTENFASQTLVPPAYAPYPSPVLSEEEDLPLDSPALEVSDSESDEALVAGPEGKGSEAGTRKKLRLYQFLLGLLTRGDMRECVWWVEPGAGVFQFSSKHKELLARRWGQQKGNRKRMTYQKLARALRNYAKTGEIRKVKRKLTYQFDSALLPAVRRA
Summary of the method: as §1

ELK3 = biological target: T5, ELK3 (Homo sapiens, UniProt P41970 1-407); settings: protein: recombinant; tags: N-terminal GST; dsDNA, one strand shown
T5 sequence: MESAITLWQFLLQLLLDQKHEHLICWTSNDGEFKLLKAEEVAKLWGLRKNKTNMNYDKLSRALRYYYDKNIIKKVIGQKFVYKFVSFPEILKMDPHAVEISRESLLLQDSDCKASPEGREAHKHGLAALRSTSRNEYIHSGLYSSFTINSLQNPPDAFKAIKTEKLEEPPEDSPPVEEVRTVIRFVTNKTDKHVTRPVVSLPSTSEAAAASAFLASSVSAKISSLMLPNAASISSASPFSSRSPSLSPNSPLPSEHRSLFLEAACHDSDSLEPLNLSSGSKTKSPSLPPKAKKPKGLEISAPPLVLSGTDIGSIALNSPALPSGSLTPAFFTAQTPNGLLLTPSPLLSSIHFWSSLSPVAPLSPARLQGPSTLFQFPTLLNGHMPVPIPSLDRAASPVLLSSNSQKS
Summary of the method: as §1

ETV5 = ETV5 (Homo sapiens, UniProt P41161 1-510); settings: protein: recombinant; tags: N-terminal GST; dsDNA, one strand shown
Chain of ETV5 (P41161 whole entry): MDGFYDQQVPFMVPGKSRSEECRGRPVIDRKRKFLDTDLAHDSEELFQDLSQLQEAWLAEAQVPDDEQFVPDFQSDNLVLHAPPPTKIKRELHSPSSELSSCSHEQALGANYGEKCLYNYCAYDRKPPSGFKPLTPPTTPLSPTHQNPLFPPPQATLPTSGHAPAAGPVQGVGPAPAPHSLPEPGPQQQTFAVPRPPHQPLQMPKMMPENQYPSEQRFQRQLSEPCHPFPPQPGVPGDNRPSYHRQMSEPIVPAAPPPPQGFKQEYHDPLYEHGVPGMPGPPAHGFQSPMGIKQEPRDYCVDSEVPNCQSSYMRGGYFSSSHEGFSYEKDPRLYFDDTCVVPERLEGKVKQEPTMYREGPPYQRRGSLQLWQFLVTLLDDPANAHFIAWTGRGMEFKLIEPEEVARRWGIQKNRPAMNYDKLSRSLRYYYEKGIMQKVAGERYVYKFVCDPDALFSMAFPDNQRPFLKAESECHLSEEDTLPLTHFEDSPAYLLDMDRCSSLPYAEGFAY
Summary of the method: as §1

HSF1 = HSF1 (Homo sapiens, UniProt Q00613 1-529); settings: protein: recombinant; tags: N-terminal GST; chain copies: 3; dsDNA, one strand shown
Chain of HSF1 (Q00613 whole entry): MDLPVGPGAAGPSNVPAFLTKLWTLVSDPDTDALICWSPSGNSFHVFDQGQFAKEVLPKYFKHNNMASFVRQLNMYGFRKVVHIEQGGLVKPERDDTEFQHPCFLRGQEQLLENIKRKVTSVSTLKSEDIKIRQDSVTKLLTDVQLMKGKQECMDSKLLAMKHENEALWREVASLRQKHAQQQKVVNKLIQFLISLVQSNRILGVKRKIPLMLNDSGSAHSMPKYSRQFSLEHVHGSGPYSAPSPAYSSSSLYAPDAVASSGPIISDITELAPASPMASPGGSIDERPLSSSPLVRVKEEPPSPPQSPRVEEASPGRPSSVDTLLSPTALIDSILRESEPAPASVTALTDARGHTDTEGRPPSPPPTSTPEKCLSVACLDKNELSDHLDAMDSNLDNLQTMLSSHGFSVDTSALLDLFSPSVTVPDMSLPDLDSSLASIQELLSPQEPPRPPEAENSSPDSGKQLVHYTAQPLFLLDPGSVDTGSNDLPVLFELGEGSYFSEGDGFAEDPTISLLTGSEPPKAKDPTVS
Summary of the method: as §1

SPIC = biological target: T6, SPIC (Homo sapiens, UniProt Q8N5J4 1-248); settings: protein: recombinant; tags: N-terminal GST; dsDNA, one strand shown
T6 sequence: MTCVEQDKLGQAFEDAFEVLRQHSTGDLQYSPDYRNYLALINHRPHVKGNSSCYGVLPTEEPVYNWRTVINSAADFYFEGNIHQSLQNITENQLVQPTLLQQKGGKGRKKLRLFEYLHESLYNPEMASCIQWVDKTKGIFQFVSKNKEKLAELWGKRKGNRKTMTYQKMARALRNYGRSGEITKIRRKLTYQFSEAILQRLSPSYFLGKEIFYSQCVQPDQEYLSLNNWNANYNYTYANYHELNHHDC
Summary of the method: as §1

ELK4 = biological target: T7, ELK4 (Homo sapiens, UniProt P28324-2 1-405); settings: protein: recombinant; tags: N-terminal GST; dsDNA, one strand shown
T7 sequence: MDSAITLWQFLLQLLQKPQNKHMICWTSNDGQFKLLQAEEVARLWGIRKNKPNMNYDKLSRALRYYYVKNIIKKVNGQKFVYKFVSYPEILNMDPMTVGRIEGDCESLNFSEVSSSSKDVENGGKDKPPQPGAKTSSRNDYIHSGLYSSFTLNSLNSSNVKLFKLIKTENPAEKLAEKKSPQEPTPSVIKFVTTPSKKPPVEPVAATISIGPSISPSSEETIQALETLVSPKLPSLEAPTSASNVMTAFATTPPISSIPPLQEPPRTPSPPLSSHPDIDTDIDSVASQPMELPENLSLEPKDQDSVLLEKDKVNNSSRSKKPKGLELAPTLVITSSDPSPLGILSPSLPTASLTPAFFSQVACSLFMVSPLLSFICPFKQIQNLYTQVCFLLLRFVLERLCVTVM
Summary of the method: as §1

ETV2 = biological target: T8, ETV2 (Homo sapiens, UniProt O00321 1-342); settings: protein: recombinant; tags: N-terminal GST; dsDNA, one strand shown
T8 sequence: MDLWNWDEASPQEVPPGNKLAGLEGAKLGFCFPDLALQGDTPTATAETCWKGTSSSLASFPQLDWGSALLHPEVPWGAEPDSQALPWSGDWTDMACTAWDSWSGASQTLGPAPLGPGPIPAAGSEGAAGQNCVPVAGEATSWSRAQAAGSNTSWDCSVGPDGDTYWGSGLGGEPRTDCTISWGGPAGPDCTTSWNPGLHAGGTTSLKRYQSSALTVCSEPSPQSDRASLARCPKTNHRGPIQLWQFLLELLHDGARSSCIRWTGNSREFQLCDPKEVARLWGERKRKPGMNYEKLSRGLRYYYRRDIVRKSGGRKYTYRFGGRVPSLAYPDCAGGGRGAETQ
Summary of the method: as §1

CRX = CRX (Homo sapiens, UniProt O43186 1-299); settings: protein: recombinant; tags: N-terminal GST; dsDNA, one strand shown
Chain of CRX (O43186 whole entry): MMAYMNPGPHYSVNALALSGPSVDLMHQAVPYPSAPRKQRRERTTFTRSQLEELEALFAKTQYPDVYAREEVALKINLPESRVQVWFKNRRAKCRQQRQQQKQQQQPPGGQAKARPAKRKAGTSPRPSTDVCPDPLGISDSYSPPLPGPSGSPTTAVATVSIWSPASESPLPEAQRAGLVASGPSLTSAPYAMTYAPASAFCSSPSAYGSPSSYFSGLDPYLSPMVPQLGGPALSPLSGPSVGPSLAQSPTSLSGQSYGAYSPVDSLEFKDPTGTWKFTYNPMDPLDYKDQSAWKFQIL
Summary of the method: as §1

ETV1 = ETV1 (Homo sapiens, UniProt P50549 1-477); settings: protein: recombinant; tags: N-terminal GST; dsDNA, one strand shown
Chain of ETV1 (P50549 whole entry): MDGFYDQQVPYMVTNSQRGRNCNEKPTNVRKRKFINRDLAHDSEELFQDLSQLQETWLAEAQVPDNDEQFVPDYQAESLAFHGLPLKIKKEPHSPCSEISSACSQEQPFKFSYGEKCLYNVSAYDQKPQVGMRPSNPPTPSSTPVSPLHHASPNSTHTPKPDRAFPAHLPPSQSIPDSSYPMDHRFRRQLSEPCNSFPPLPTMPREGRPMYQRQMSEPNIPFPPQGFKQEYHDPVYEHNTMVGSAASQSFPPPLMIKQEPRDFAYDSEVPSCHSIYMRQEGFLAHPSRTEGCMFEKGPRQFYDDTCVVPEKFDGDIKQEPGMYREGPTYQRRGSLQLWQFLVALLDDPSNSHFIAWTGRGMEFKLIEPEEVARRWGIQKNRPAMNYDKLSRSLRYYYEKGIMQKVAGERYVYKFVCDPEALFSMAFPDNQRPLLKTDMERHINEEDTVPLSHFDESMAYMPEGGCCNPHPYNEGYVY
Summary of the method: as §1

Sequence: GAATTA
- binding signal (FLI1): 1.09 fold enrichment (6-mer frequency, TF over GST control)
- binding signal (ELK1): 1.05 fold enrichment (6-mer frequency, TF over GST control)
- binding signal (ERG): 1.01 fold enrichment (6-mer frequency, TF over GST control)
- binding signal (ELF1): 1.04 fold enrichment (6-mer frequency, TF over GST control)
- binding signal (EHF): 1.12 fold enrichment (6-mer frequency, TF over GST control)
- binding signal (SPI1): 1.07 fold enrichment (6-mer frequency, TF over GST control)
- binding signal (SPIB): 1.02 fold enrichment (6-mer frequency, TF over GST control)
- binding signal (ELK3): 1.12 fold enrichment (6-mer frequency, TF over GST control)
- binding signal (ETV5): 1.01 fold enrichment (6-mer frequency, TF over GST control)
- binding signal (HSF1): 1.72 fold enrichment (6-mer frequency, TF over GST control)
- binding signal (SPIC): 1.12 fold enrichment (6-mer frequency, TF over GST control)
- binding signal (ELK4): 1.09 fold enrichment (6-mer frequency, TF over GST control)
- binding signal (ETV2): 1.02 fold enrichment (6-mer frequency, TF over GST control)
- binding signal (CRX): 2.39 fold enrichment (6-mer frequency, TF over GST control)
- binding signal (ETV1): 1.08 fold enrichment (6-mer frequency, TF over GST control)
